From PubChem BioAssay come the findings set out here.

SMILES strings stand for the structures. “And” between values parts separate entries of the source, which are not always exact repeats. Equal entries are not always repeated. The source made the active and inactive calls.

This experiment is described as follows: JC-1 mitochondrial signal, unstimulated adipocytes – cell-based, JC-1 fluorescence, 3T3-L1 adipocytes, 24 h, 100 nL compound, profiling panel (AID 1168). Also: test concentration not given here. As to conditions: JC-1 mitochondrial fluorescence, higher = more signal, called active from +8 up or from −8 down.
For the compound `CO[C@H]1COC(=O)CC=C[C@@H](C)COC(=O)[C@H](CCSC)NC(=O)CC=C[C@@H]1C`, the z-score was -0.153 (inactive) and 0.157 (inactive).

Regarding `C=CCN(CCCCC)C(=O)C1N(C(C)(C)CO)C(=O)C2C(C(=O)O)C3C=CC21O3` (centres undefined), the z-score was 0.044 (inactive) and -0.845 (inactive).

In the case of `C=CCN1C(=O)[C@]2(O[C@H](CCn3cc(CCO)nn3)[C@@H]([Si](C)(C)c3ccc(OC)cc3)[C@@H]2C)c2cc(N3C(=O)c4cccc5cccc3c45)ccc21`, the z-score was 5.29 (inactive) and 4.16 (inactive).

On to `CCC[C@@H]1C[C@@]1(CCC)[C@@H](NC(=O)c1ccc(-c2ccccc2)cc1)c1cccc(Cl)c1`, for which the z-score was -0.723 (inactive) and 0.883 (inactive).

As to `C[C@@H]1CC[C@H]2C(=O)O[C@H](CN=[N+]=[N-])CN2[C@H]1c1ccc(Br)cc1`, the z-score was -0.136 (inactive) and 0.265 (inactive).

Regarding `C[C@@H]1CN2[C@@H](CC[C@@H](C)[C@@H]2c2ccc(Br)cc2)C(=O)O1`, the z-score is -0.0606 (inactive) and 0.229 (inactive).

Turning to `COc1ccc(O[C@H]2C=C[C@@H](c3ccccc3)O[C@@H]2COC(=O)CCC(C)=NO[C@H](C)c2cn([C@H](CO)Cc3ccccc3)nn2)cc1`, the z-score is -2.62 (inactive) and -0.634 (inactive).

Turning to `CON(C)C(=O)c1nnc2c3ccccc3n(S(=O)(=O)c3ccc(C)cc3)c2n1`, the z-score is -0.301 (inactive) and -0.0202 (inactive).

Regarding `COc1ccc(COC(=O)NN=C2C[C@@H](O)[C@@H](O)[C@@H]3[C@@H]4C(=O)N(C(C)(C)C)C(=O)[C@@H]4CC[C@H]23)cc1`, the z-score is 1.14 (inactive).

Consider `COC(=O)C1=C(C)N(Cc2ccccc2)[C@]23O[C@](C(=O)OC)(C(=O)N2[C@@H]1c1ccccc1)[C@@H](C(=O)OC)[C@H]3C(=O)OC`, for which the z-score was 0.225 (inactive) and 1.49 (inactive).

Consider `C[C@@H]1CC[C@H]2C(=O)NC[C@@H](O)CN2[C@H]1c1ccc(Br)cc1`, for which the z-score is -0.455 (inactive) and 0.104 (inactive).

As for `C#CCCCON=C1C[C@@H](O)[C@@H](O)[C@@H]2[C@@H]3C(=O)N(C4CCCCC4)C(=O)[C@@H]3CC[C@H]12`, the z-score was 0.201 (inactive).

Take `C[C@@H]1CC[C@@H](C(=O)O)N[C@H]1c1ccc(-c2ccco2)cc1`: the z-score was 0.309 (inactive).

As to `C=CCN(C(=O)C1N(C(C)(C)CO)C(=O)C2C(C(=O)O)C3C=CC21O3)C(C)(C)C` (centres undefined), the z-score was -0.308 (inactive) and 0.228 (inactive).

With `C=CCN(C(=O)C(c1cccs1)N(C(=O)/C=C\C(=O)O)c1ccc(CCO)cc1)C(C)(C)C` (centres undefined), the z-score was 0.529 (inactive) and -0.179 (inactive).

With `Cc1ccc(S(=O)(=O)N[C@H]2COC(=O)[C@@H](Cc3ccccc3)NC(=O)[C@@H](C)COC(=O)CC=C[C@@H]2C)cc1`, the z-score is -0.517 (inactive) and -0.812 (inactive).

On to `CC(C)[Si]1(C(C)C)OCc2cc(CCCc3cc4c(c(CCc5ccccc5)n3)[Si](C(C)C)(C(C)C)OC4)nc(CCc3ccccc3)c21`, for which the z-score is 1.72 (inactive) and -1 (inactive).

With `O=c1n(-c2ccccc2)c(=O)n2n1CC[C@@H]1C(=NOC[C@@H](O)COCc3ccco3)[C@H]3O[C@H]3[C@@H](O)[C@@H]12`, the z-score is 0.127 (inactive) and -1.22 (inactive).

Consider `O=C1C[C@]2(c3ccc([N+](=O)[O-])cc3)C(=O)N(Cc3ccccc3)c3cc(CO)ccc3[C@H]2N1C1CCCCC1`, for which the z-score is -0.0101 (inactive) and -0.0655 (inactive).

Consider `CCOC(=O)[C@H](CC(C)C)NC(=O)CCC1CC(OC(=O)NCc2cccc3ccccc23)CC2(CCCC(COC(=O)NCc3ccccc3)O2)O1` (some centres undefined), for which the z-score was 0.472 (inactive).

Regarding `CCOC(=O)c1ccc(NC(=O)O[C@H]2[C@H](OC(=O)Nc3ccccc3)[C@H](OC(=O)Nc3ccccc3)[C@@H](OC)O[C@@H]2CO)cc1`, the z-score is 1.31 (inactive) and -0.302 (inactive).

For `CC[C@@H]1C(Sc2ccccc2)C(C(=O)O)[C@H](c2ccc(C)cc2)N1S(=O)(=O)c1ccc(C)cc1` (some centres undefined), the z-score is 0.164 (inactive) and 0.619 (inactive).

Regarding `CCCC[C@@H]1CN2[C@@H](CC[C@@H](C)[C@@H]2c2ccc(Br)cc2)C(=O)O1`, the z-score is -0.136 (inactive) and -1.09 (inactive).

Turning to `C=CCN(CCCCC)C(=O)C(c1cccs1)N(C(=O)/C=C\C(=O)O)c1ccc(CCO)cc1` (centres undefined), the z-score is -0.177 (inactive) and 0.506 (inactive).
